Laboratory results from ChEMBL document CHEMBL1201862, “PubChem BioAssay data set” (2004).
Screen size: about 18,000 compounds; about 750 (4.2%) were called active. Roughly 13% stayed inconclusive and do not appear here. No cut-off for these calls is given here. Shown is part of a subset that was picked to be rich in actives.

experiment: qHTS for Inhibitors of binding or entry into cells for Lassa Virus.

SMILES | Potency
CC12C(=O)OC(=O)C1(C)C1CCC2O1 (stereo unspecified) | 562 µM (active)
